An excerpt weighted towards active compounds, which were near 1.3% of everything screened.
SRC1 inh: inhibits human SRC1 coactivator; HEK293 GAL4-SRC1 luciferase reporter, luminescence; inhibition, % at 3.6 µM; hit rate 0.12% among 360,000; AID 588354;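 active = inhibition above the campaign mean plus 3 SD, with each screening campaign given its own cutoff, cut at about 60% in these data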
Target sequence (Q15788 whole entry, looked up, the tested form may be a part): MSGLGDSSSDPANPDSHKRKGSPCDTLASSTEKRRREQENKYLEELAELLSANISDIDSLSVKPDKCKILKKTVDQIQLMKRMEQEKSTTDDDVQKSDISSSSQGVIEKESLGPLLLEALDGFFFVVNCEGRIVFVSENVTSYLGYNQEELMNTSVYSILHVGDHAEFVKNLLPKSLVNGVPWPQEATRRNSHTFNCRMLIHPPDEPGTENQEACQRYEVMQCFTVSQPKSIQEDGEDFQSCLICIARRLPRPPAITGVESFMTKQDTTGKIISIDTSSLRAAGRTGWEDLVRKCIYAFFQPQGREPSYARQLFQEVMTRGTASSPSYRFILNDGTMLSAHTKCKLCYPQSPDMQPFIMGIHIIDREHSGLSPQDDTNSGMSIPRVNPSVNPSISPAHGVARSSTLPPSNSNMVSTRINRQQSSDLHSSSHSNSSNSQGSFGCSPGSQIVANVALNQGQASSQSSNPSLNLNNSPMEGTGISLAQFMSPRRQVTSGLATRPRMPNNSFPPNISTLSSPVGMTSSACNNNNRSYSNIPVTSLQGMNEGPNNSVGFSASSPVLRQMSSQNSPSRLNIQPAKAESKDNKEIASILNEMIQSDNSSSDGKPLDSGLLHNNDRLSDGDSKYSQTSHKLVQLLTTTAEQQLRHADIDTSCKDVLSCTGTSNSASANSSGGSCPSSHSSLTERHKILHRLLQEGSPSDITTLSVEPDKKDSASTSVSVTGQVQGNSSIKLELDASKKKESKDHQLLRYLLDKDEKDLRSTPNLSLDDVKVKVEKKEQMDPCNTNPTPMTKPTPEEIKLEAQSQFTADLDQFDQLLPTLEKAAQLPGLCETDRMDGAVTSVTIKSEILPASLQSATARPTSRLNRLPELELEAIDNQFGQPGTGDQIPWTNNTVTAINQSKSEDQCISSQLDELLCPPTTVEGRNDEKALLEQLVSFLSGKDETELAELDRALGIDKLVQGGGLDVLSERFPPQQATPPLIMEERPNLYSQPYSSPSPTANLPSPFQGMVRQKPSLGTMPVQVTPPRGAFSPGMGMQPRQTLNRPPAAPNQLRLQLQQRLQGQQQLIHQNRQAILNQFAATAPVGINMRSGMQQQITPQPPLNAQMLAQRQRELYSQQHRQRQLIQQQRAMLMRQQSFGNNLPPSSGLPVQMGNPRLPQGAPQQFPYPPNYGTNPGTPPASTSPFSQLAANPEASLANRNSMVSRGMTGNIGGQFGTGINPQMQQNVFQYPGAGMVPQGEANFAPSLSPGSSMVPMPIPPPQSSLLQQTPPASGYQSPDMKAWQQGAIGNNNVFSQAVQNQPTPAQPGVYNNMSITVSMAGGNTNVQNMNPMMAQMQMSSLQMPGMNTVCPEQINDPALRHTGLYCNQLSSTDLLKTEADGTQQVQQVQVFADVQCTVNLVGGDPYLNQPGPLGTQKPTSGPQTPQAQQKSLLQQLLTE
LRH-1 inv ag: NR5A2 inverse agonism in reporter assay; HEK293T StAR-luciferase reporter, LRH-1 transfected, 24 h; AID 602396; O00482; hit rate 0.13% among 360,000; inhibition, % at 3.6 µM;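 active = inhibition above the mean inhibition of all tested compounds plus 3 SD, cut at about 73% in these data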
NR2F2 inh: blocks human COUP-TFII nuclear receptor | P24468 | HEK293T NGFI-A luciferase reporter, luminescence | inhibition, % at 8.6 µM | hit rate 0.7% among 370,000 | AID 686940;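 active = inhibition above a per-plate cutoff, mean inhibition of test wells between control levels plus 3 SD, cut at about 38% in these data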;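 also: cells cotransfected with COUP-TFII expression vector driving the NGFI-A reporter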
SRC3 inh: inhibits human SRC3 coactivator; Q9Y6Q9; HEK293 GAL4-SRC3 luciferase reporter, luminescence; inhibition, % at 3.6 µM; hit rate 0.17% among 360,000; AID 588352;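 active = inhibition above a per-campaign cutoff, the mean of all compounds plus 3 SD, cut at about 60% in these data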;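 also: higher means less SRC3-driven luciferase light from the GAL4 reporter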
Gli-Sufu antag: antagonists of Gli-Sufu signaling; hit rate 0.74% among 340,000; Sufu-KO-LIGHT fibroblasts, Gli luciferase reporter luminescence; inhibition, % at 5 µM;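 active = inhibition above about 55%, limit read from the data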
NCOA2 inhibitor: human SRC2 (NCOA2) inhibition. HEK293 GAL4-SRC2 luciferase reporter, luminescence. Q15596. hit rate 0.17% among 370,000. inhibition, % at 9 µM;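 active = inhibition above the mean inhibition of all tested compounds plus 3 SD, set per campaign, cut at about 52% in these data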
Of the large screens only hits and unclear results are named; the others gave an inactive call.

O=C(c1ccoc1)N1CCCC(N2CCN(c3ccc(F)cc3)CC2)C1 (stereo unspecified)	none
COc1ccc(N2CCCN(CC(=O)Nc3ccc(Cl)cc3)CC2)cc1	none (no result: SRC1 inh, LRH-1 inv ag, SRC3 inh, Gli-Sufu antag)
COC(C(=O)C(O)C(C)O)C1Cc2cc3cc(OC4CC(OC5CC(O)C(O)C(C)O5)C(O)C(C)O4)c(C)c(O)c3c(O)c2C(=O)C1OC1CC(OC2CC(OC3CC(O)C(OC)C(C)O3)C(O)C(C)O2)C(O)C(C)O1 (stereo unspecified)	SRC1 inh 75, LRH-1 inv ag 98, SRC3 inh 86
O=S1(=O)c2ccc(Br)cc2OC[C@@H](Cc2ccccc2)N1Cc1cn(Cc2ccc(Cl)cc2)nn1	none (no result: SRC1 inh, LRH-1 inv ag, SRC3 inh, Gli-Sufu antag)
Cc1c(C(=O)N(Cc2ccc(F)cc2)C2CCS(=O)(=O)C2)oc2ccccc12 (stereo unspecified)	LRH-1 inv ag 94
CC1(Cc2ccc(Cl)cc2)C(=O)Nc2ccc(-c3cccnc3)cc21 (stereo unspecified)	none (no result: Gli-Sufu antag)
O=C(N/N=C\c1c(O)ccc2ccccc12)c1ccc(S(=O)(=O)N2CCCCC2)cc1	Gli-Sufu antag 85.5
Cc1ccc(NC(=O)C2=C(c3ccccc3)S(=O)(=O)CCS2(=O)=O)cc1	NCOA2 inhibitor 74
COc1ccccc1C(=O)Nc1nc(-c2ccc(S(=O)(=O)N3CCOCC3)cc2)cs1	SRC1 inh 85, LRH-1 inv ag 82, NR2F2 inh 72, SRC3 inh 89, Gli-Sufu antag 66, NCOA2 inhibitor 74
COc1ccccc1NC(=O)Nc1ccc(Cl)c(S(=O)(=O)Nc2ccccc2OC)c1	none
O=C(NC1CCCc2c1cnn2-c1cc(F)cc(F)c1)c1ccncc1 (stereo unspecified)	none
Cc1[nH]n(-c2ccccc2)c(=O)c1/C=N/Nc1nncc(-c2ccccc2)n1	Gli-Sufu antag 85
CCc1ccc(-c2cc(C(=O)N/N=C/c3c[nH]c4ccccc34)[nH]n2)cc1	none
O=S1(=O)Nc2c(ccc3cccnc23)-c2ccccc21	Gli-Sufu antag 82 (no result: NR2F2 inh, NCOA2 inhibitor)
Cc1nc2cc(-c3ccc(Cl)cc3)nn2c(C)c1CCC(=O)NC(C)c1ccc2c(c1)OCCO2 (stereo unspecified)	NCOA2 inhibitor 73
COc1cccc(N(C(=O)CCl)C(C(=O)NCCc2ccccc2)c2cccs2)c1 (stereo unspecified)	SRC3 inh 68.1, Gli-Sufu antag 92.8, NCOA2 inhibitor 61.4
CN(C)c1ccc(C=c2c3cc(O)ccc3n3c2cc(-c2ccccc2)[n+]3C)cc1	Gli-Sufu antag 72
CCCC#Cc1ccc(CC[C@H]2O[C@H]3CC[C@H](CO)O[C@H]3C[C@H]2NC(=O)CN2CCOCC2)cc1	none (no result: SRC1 inh, LRH-1 inv ag, SRC3 inh, Gli-Sufu antag)
Nc1nc2ccccc2n1/N=C/c1cccnc1	none
CCOC(=O)N=Nc1c(O)n(CC(=O)OC)c2ccccc12	none
COC(=O)c1ccc(S(=O)(=O)N2CCC(NC(=O)CCc3ccccc3)CC2)cc1	none (no result: SRC1 inh, LRH-1 inv ag, SRC3 inh, Gli-Sufu antag)
COc1ccc(N(C(=O)CCl)C(C(=O)NCCc2ccccc2)c2cccs2)cc1Cl (stereo unspecified)	SRC3 inh 76.3, Gli-Sufu antag 95.7
COc1ccc(CCNc2ncnc3cc(OC)c(OC)cc23)cc1OC	none
CCOc1ccc(CN(C)C(=O)CNC(=O)c2ccccc2)cc1	none
COc1cccc(N(C(=O)c2cnccn2)C(C(=O)NC2CCCCC2)c2ccc(Cl)cc2)c1 (stereo unspecified)	none
Cc1cc(=O)oc2cc(OCCCC[n+]3ccccc3)ccc12	none
CCOC(=O)SC1=N/C(=C\c2ccc(N(C)C)cc2)C(=O)S1	none
COc1ccc(C(C(=O)NC2CCCCC2)N(C(=O)CCl)c2cccc(Cl)c2)cc1 (stereo unspecified)	SRC3 inh 69.1 (no result: Gli-Sufu antag)
CC(C)(C)OC(=O)N1CCN(c2ccc(CNC(=O)c3ccc(Cl)cc3)cc2)CC1	NR2F2 inh 39.3
CCCN(CC)c1ncnc2[nH]ncc12	SRC1 inh 65, SRC3 inh 65, NCOA2 inhibitor 55
Cc1ccc(-c2cc(C(=O)NCCCN3CCOCC3)no2)cc1	NCOA2 inhibitor 56
CCOC(=O)[C@@]12CN(C(=O)OC(C)(C)C)CC=C1N(Cc1ccc(OC)cc1)C(=O)[C@H]2CC(=O)NCCc1ccccc1OC	none (no result: SRC1 inh, LRH-1 inv ag, SRC3 inh, Gli-Sufu antag)
CCCCCC[C@H](CC)CN(C(=O)Oc1ccccc1)c1ccccc1	none (no result: SRC1 inh, LRH-1 inv ag, SRC3 inh, Gli-Sufu antag)
COc1ccc(-c2cc(-c3nnc(SCC(=O)Nc4ccccc4-c4ccccc4)n3N)[nH]n2)cc1	none (no result: SRC1 inh, LRH-1 inv ag, SRC3 inh, Gli-Sufu antag)
COc1ccc(NC(=O)/C(Cl)=C(/Cl)S(=O)Cc2ccccc2Cl)cn1 (stereo unspecified)	Gli-Sufu antag 72 (no result: SRC1 inh, LRH-1 inv ag, NR2F2 inh, SRC3 inh, NCOA2 inhibitor)
Cn1c(N2CCN(C(=O)NC34CC5CC(CC(C5)C3)C4)CC2)nc2ccccc21	none
O=C1CC(=O)OC(c2ccc([N+](=O)[O-])cc2)O1	SRC3 inh 78 (no result: NR2F2 inh, Gli-Sufu antag, NCOA2 inhibitor)
NC(=O)C(C(=O)/C=C/c1ccc(Cl)cc1)=C1SCCS1	SRC3 inh 66
Cc1ccccc1NC1=C/C(=N\S(=O)(=O)c2cccs2)c2ccccc2C1=O	SRC1 inh 80, SRC3 inh 88
CC(C)C[C@H]1COc2cccc(N3CCCC3)c2S(=O)(=O)N1C	none (no result: SRC1 inh, LRH-1 inv ag, SRC3 inh, Gli-Sufu antag)
COC(=O)c1cccc(Cn2ccc3ccc(-c4ccc5ccn(C(=O)c6ccccc6OC)c5c4)cc32)c1	none (no result: SRC1 inh, LRH-1 inv ag, SRC3 inh, Gli-Sufu antag)
COc1ccc(/C=C2\CN(Cc3ccccc3)C/C(=C\c3ccc(OC)c(O)c3)C2=O)cc1O	NCOA2 inhibitor 52
O=[N+]([O-])c1ccc(O)c(-c2cc(C(F)(F)F)nc(-c3ccccc3)n2)c1	Gli-Sufu antag 87.9
C[n+]1c(-c2ccccc2)cc2c(=Cc3ccccc3)c3ccccc3n21	SRC3 inh 62, Gli-Sufu antag 77
On1onc2c3cc(-c4ccccc4)nc3ccc21	Gli-Sufu antag 65
O=C(NC1CCCCC1)C(c1cccnc1)N(C(=O)CCl)c1ccc(F)cc1 (stereo unspecified)	SRC3 inh 69.2
CN(C)c1ccc(C=c2c3ccccc3n3c2c2ccccc2[n+]3C)cc1	LRH-1 inv ag 73, NR2F2 inh 51
O=C(O)CCSc1nnc(-c2ccc3c(c2)OCO3)o1	NCOA2 inhibitor 69.6
COc1cc(NC(=O)C2CCCN(S(=O)(=O)c3cccc4cccnc34)C2)cc(OC)c1 (stereo unspecified)	none (no result: SRC1 inh, LRH-1 inv ag, SRC3 inh, Gli-Sufu antag)
COc1cccc2sc(=NC(=O)CS(=O)(=O)c3ccccc3)n(C)c12	none (no result: Gli-Sufu antag)
CC(=O)/C=C1/C(=O)Nc2ccccc21	none
CN(Cc1ccccc1)C(=O)c1cccc(NC(=O)Cc2ccc(NC(=O)C3CCCN(C(=O)CCc4ccccc4)C3)cc2)c1 (stereo unspecified)	none
COC(=O)[C@]1(CNC(=O)c2cc(F)ccc2F)CC(=O)N(C)[C@@H]1c1ccccc1	none (no result: SRC1 inh, LRH-1 inv ag, SRC3 inh, Gli-Sufu antag)
Cn1c2c(c(=O)[nH]c1=O)C(c1cccc(O)c1)C1=C(N2)c2ccccc2C1=O (stereo unspecified)	Gli-Sufu antag 56
O=C1CCC(C(=O)OCC(=O)c2ccccc2)N1 (stereo unspecified)	none
COc1ccccc1OC(C)C(=O)Nc1nc(-c2ccc(S(=O)(=O)N3CCOCC3)cc2)cs1 (stereo unspecified)	none

Screens (PubChem BioAssay)
